Records with an inconclusive call do not appear. Calls of active or inactive are those of the source. The call rests on the fitted dose curve; in most records, active means well fitted curve in the direction sought with a large enough effect; inconclusive means small, poorly fitted or top-dose-only effect, or another doubt; inactive means no such curve, though single readings can be large; an effect the other way counts as inactive or inconclusive.
Columns and labels:
[1] = P-glycoprotein substrates identified in KB-3-1 adenocarcinoma cell line, qHTS therapeutic library screen (AID 1346986); further: nearly all actives have a fitted effect of over 60% in size
Method in brief: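 In 1536-well format, 500 cells/well received pinned compound titrations and were incubated 72 h, 5% CO2. Viability was read by CellTiter-Glo; cytotoxic if AC50 < 10 uM and efficacy >50%.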

[2] = P-glycoprotein substrates identified in KB-8-5-11 adenocarcinoma cell line, qHTS therapeutic library screen (AID 1346987); further: nearly all actives have a fitted effect of over 65% in size; on activity change, negative = cytotoxicity: series mostly up to about 44 µM; on the % scale 0 is the no-effect control and ±100 the full control effect
Method in brief: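 Luminescence from CellTiter-Glo, read 5 min after addition, quantified survival of KB-8-5-11 (P-gp-overexpressing) cells exposed to compounds for 72 h. AC50 was derived from concentration-response curves.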

[3] = test system: Zika virus NS2B-NS3 protease (unlinked complex); assay: Primary screen GU Rhodamine qHTS for Zika virus inhibitors: Unlinked NS2B-NS3 protease assay (AID 1347159); further: nearly all actives have a fitted effect of over 60% in size; further: potency means the concentration at half of the fitted maximal effect; on activity change, negative = inhibition: on the % scale 0 is the no-effect control and ±100 the full control effect
Method in brief: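 Buffer 10 mM Tris-HCl pH 8.0, 0.01% Tween 20. Unlinked protease 25 nM; compound preincubation 15 min, RT, protected from light. Substrate Rhod110, 1.5 microM; ~15% conversion in 15 min.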

[4] = test system: Zika virus NS2B-NS3 protease (linked construct); assay: Primary screen NINDS Rhodamine qHTS for Zika virus inhibitors (AID 1347160); further: nearly all actives have a fitted effect of over 55% in size; further: potency means the concentration at half of the fitted maximal effect; on activity change, negative = inhibition: on the % scale 0 is the no-effect control and ±100 the full control effect
Method in brief: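 Aprotinin served as in-plate control. Conditions: 25 nM linked NS2B-NS3, pH 8.0 Tris buffer, titrated compounds, 15 min preincubation and 15 min reaction with 1.5 microM Rhod110 substrate at room temperature.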

O=C(COCC(=O)N1CCN(C(c2ccccc2)c2ccccc2)CC1)Nc1ccc(Cl)cc1C(=O)O
active: Potency [3] 11.2 µM | Potency [4] 12.6 µM
inactive: Potency [1] | Potency [2]

CCOC(=O)CSc1nc2c(sc3ccccc32)c(=O)n1CCCN1CCCC1
inactive: Potency [1] | Potency [2] | Potency [3] | Potency [4]

NC[C@@H]1O[C@@H](O[C@@H]2[C@@H](O[C@@H]3O[C@H](CO)[C@@H](O)[C@H]3O)[C@H](O)[C@@H](N)C[C@H]2N)[C@@H](N)[C@H](O)[C@H]1O
inactive: outcome [1] inactive [at 9.29 µM] | outcome [2] inactive [at 9.29 µM] | activity change, negative = inhibition [3] 6.33% [at 19.1 µM] | Potency [4]

C[C@H]1[C@H](C)CC[C@]2(C(=O)OC3OC(CO)C(O)C(O)C3O)CC[C@]3(C(=O)O)C(=CCC4[C@@]5(C)CC[C@H](O[C@@H]6O[C@@H](C)[C@H](OC7OC(CO)C(O)C(O)C7O)[C@@H](O)[C@H]6O)C(C)(C)C5CC[C@]43C)[C@H]12 (some centres undefined)
inactive: outcome [1] inactive [at 9.29 µM] | activity change, negative = cytotoxicity [2] -1.84% [at 9.29 µM] | Potency [3] | Potency [4]

C[C@@H]1O[C@@H](O[C@H]2[C@H](Oc3cc(O)c(C(=O)CCc4ccc(O)cc4)c(O)c3)O[C@H](CO)[C@@H](O)[C@@H]2O)[C@H](O)[C@H](O)[C@H]1O
inactive: Potency [1] | Potency [2] | Potency [3] | Potency [4]

CCc1cccc2c3c([nH]c12)[C@@](CC)(CC(=O)O)OCC3
inactive: Potency [1] | Potency [2] | Potency [3] | Potency [4]

CC(C)(O)C(O)C(=O)OCc1ccc(O[C@@H]2O[C@H](CO)[C@@H](O)[C@H](O)[C@H]2O)cc1 (some centres undefined)
inactive: Potency [1] | Potency [2] | Potency [3] | Potency [4]

C=C[C@H]1[C@H](O[C@@H]2O[C@H](CO)[C@@H](O)[C@H](O)[C@H]2O)OC=C2C(=O)N3Cc4c([nH]c5ccccc5c4=O)[C@@H]3C[C@H]21
inactive: Potency [1] | Potency [2] | Potency [3] | Potency [4]

CC1(C)CC[C@]2(C(=O)O[C@@H]3O[C@H](CO[C@@H]4O[C@H](CO[C@@H]5O[C@H](CO)[C@H](O)[C@H](O)[C@H]5O)[C@@H](O)[C@H](O)[C@H]4O)[C@@H](O)[C@H](O[C@@H]4O[C@H](CO)[C@@H](O)[C@H](O)[C@H]4O)[C@H]3O)[C@H](O)C[C@]3(C)C(=CCC4[C@@]5(C)CC[C@H](O[C@@H]6OC[C@@H](O)[C@H](O)[C@H]6O)[C@@](C)(C(=O)O)C5CC[C@]43C)[C@@H]2C1 (some centres undefined)
inactive: outcome [1] inactive [at 9.29 µM] | outcome [2] inactive [at 9.29 µM] | activity change, negative = inhibition [3] 8.5% [at 19.1 µM] | Potency [4]

Cn1cc(Nc2cnccc2C(=O)O)c2cccnc21
inactive: Potency [1] | Potency [2] | Potency [3] | Potency [4]

COc1cc(/C=C/C(=O)OCC2OC(OC3(CO)OC(CO)C(O)C3O)C(O)C(O)C2O)ccc1O (centres undefined)
inactive: Potency [1] | Potency [2] | Potency [3] | Potency [4]

CCN1CCN(C(=O)N[C@@H](C(=O)N[C@@H]2C(=O)N3[C@@H]2SC(C)(C)[C@@H]3C(=O)O)c2ccccc2)C(=O)C1=O
inactive: Potency [1] | Potency [2] | Potency [3] | Potency [4]

CC(=O)O[C@H]1[C@H](O[C@H]2CC[C@]34C[C@]35CC[C@]3(C)[C@@H]([C@@]6(C)CC[C@@H](C(C)(C)O)O6)[C@@H](O)C[C@@]3(C)[C@@H]5C[C@H](O[C@@H]3O[C@H](CO)[C@@H](O)[C@H](O)[C@H]3O)[C@H]4C2(C)C)OC[C@@H](OC(C)=O)[C@@H]1O
inactive: Potency [1] | Potency [2] | Potency [3] | Potency [4]

Cc1occc(=O)c1O[C@@H]1O[C@H](CO)[C@@H](O)[C@H](O)[C@H]1O
inactive: Potency [1] | Potency [2] | Potency [3] | Potency [4]

CC1(C)[C@@H]2CC=C(CO[C@@H]3O[C@H](CO[C@@H]4OC[C@H](O)[C@H](O)[C@H]4O)[C@@H](O)[C@H](O)[C@H]3O)[C@H]1C2
inactive: Potency [1] | Potency [2] | Potency [3] | Potency [4]

O=C(OCC1=CC(Cl)C(O)C(OC(=O)c2ccccc2)C1O)c1ccccc1 (centres undefined)
inactive: Potency [1] | Potency [2] | Potency [3] | Potency [4]

CC12CC(O)C(O)C=C1c1cc(O)cc(O)c1C(=O)O2 (centres undefined)
inactive: Potency [1] | Potency [2] | Potency [3] | Potency [4]

CC(=O)O[C@@H]1CC2C(C)(C)C(=O)C=C[C@]2(C)C2CC[C@]3(C)C(=CC(=O)[C@@H]3c3ccoc3)[C@@]21C (some centres undefined)
inactive: Potency [1] | Potency [2] | Potency [3] | Potency [4]

Nc1ncnc2c1ncn2[C@H]1O[C@@H](C(=O)N2CCN(CC(=O)Nc3cccc4c3CNC4=O)CC2)[C@H](O)[C@@H]1O
inactive: Potency [1] | Potency [2] | Potency [3] | Potency [4]

CC(=O)O[C@@H]1[C@@H](O)[C@H](C)O[C@@H](O[C@H]2[C@@H]3C=CO[C@@H](O[C@@H]4O[C@H](CO)[C@@H](O)[C@H](O)[C@H]4OC(C)=O)[C@@H]3[C@@]3(CO)O[C@@H]23)[C@@H]1OC(=O)/C=C/c1ccc(O)cc1
inactive: Potency [1] | Potency [2] | Potency [3] | Potency [4]

CC(C)C1NC(=O)C2CCCN2C1=O (centres undefined)
inactive: Potency [1] | Potency [2] | Potency [3] | Potency [4]
